Screening data from PubChem.
TEAD-YAP inh = TEAD-YAP interaction inhibition; HEK-TIYL cells, TEAD-Gal4/YAP UAS-luciferase luminescence; actives 1.4% (n = 640,000); inhibition, % at 9.12 µM; in the data active = inhibition above about 32%;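 also: 0% = median of test compound wells and 100% = reference inhibitor wells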
GPR151 activ = activates the human receptor GPR151; actives 1% (n = 650,000); PathHunter beta-arrestin GPR151 cells, luminescence; Q8TDV0; AID 1508602; activation, % at 11.2 µM; in the data active = activation above about 4.9%;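 also: 0% = median of compound wells and 100% = cells with positive control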
Target sequence (Q8TDV0 whole entry, looked up): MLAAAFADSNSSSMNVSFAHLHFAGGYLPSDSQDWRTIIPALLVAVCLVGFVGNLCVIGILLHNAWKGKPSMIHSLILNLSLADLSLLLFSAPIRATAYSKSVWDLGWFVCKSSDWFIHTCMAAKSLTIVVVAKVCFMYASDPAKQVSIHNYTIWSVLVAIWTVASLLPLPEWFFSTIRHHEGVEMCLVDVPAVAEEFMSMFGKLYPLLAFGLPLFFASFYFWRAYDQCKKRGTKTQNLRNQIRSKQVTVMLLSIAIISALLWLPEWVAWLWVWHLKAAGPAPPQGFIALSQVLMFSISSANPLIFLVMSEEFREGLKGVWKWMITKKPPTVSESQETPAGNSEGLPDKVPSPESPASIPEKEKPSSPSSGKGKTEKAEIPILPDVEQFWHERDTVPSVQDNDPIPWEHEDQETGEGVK
MITF primary = blocks human microphthalmia-associated transcription factor | O75030 | AlphaScreen MITF homodimerization, bead proximity signal | inhibition, % at 2.6 µM | actives 0.91% (n = 650,000); in the data active = inhibition above about 50%;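 also: 0% = vehicle wells with protein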
FBW7 act = activators of human E3 ligase FBW7; Q969H0; AlphaScreen FBW7–phospho-cyclin E peptide binding, activator screen; normalized activity (activation), % at 26.1 µM; actives 0.13% (n = 650,000); AID 1259310; in the data active = normalized activity above about 1.9%;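 also: purified mutant Fbw7 with reduced substrate affinity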
* hit, by the source's call. Hits are enriched below; roughly 3.5% of the tested compounds scored in any of these assays.

SMILES | TEAD-YAP inh | GPR151 activ | MITF primary | FBW7 act
O=C(/C=C/c1ccccc1)Nc1sc2c(c1C(=O)O)CCCC2 | 49* | 0 | 3 | 0
COc1cccc(NC(=O)c2cc([N+](=O)[O-])ccc2Cl)c1 | 19 | 0 | -23 | 0
COC(=O)/C=C\c1nn(-c2ccccc2)nc1C#N | 60* | 0 | 5 | 0
NC(=O)c1ccccc1Nc1cc(NC(=O)Cc2ccc(F)c(F)c2)ncc1F | 15 | 1 | -4 | 0
COc1cccc2c1C(=O)c1c(O)c3c(c(O)c1C2=O)C[C@@](O)(C(=O)CO)C[C@@H]3O[C@H]1C[C@H](N)[C@H](O)[C@H](C)O1 | 92* | -3 | 44 | 0
CCOc1cc([N+](=O)[O-])cc(/C=N/NC(=O)c2ccc3c(c2)OCO3)c1O | -8 | -1 | 4 | 0
C/C(=C\c1ccccc1)c1nc2c(=O)n(C)c(=O)nc-2n(C)n1 | 34* | -4 | -8 | 0
CC(=O)Nc1cc(F)cc(-c2ccnc(Nc3ccc(-n4nc(C)nc4C)cc3)n2)c1 | 45* | 0 | 9 | 0
CCOc1cc(/C=N/NC(=O)c2nnn(-c3nonc3N)c2-c2ccccc2)ccc1O | 4 | 0 | -6 | 0
NCCNC(=O)C1CCCNC1=O (stereo unspecified) | -7 | 1 | 40 | -1
Oc1ccc(CCNc2nc(Nc3ncccn3)nc3c2ncn3-c2ccccc2)cc1 | 15 | -1 | 19 | 0
CCCCN(CC(N)=O)S(=O)(=O)c1ccccc1 | 7 | 2 | -1 | 0
COc1cc(OC)cc(C(=O)NCc2ccc(C(C)(C)C)cc2)c1 | 43* | 0 | 12 | 0
O=C(/C=C/c1cccc([N+](=O)[O-])c1)/C=C/c1ccco1 | -1 | 1 | 7 | 0
Cc1ccc(C(=O)N/C(=C/c2ccco2)C(=O)NC(C)(C)C)cc1 | 3 | -2 | -9 | 0
Cc1cccc(C)c1OCC(=O)NN | -1 | -1 | 10 | 0
CNC(=O)c1ccccc1Nc1cc(NC(=O)Cc2ccccc2F)ncc1C(F)(F)F | 81* | 0 | 9 | 0
N/C(=N\c1nc(C(F)(F)F)cc(=O)[nH]1)Nc1ccc(I)cc1 | 45* | -1 | -6 | 0
CC(C)n1cnc2c(NCc3nc4ccccc4[nH]3)nc(Nc3ccc(C(F)(F)F)cc3)nc21 | 56* | 0 | -16 | 0
CC(C)Oc1ccc(C(=O)N2CCC(c3nc4ccccc4[nH]3)CC2)cc1 | 2 | 0 | 3 | 0
O=C(N/N=C/c1ccc(O)cc1O)c1cccc(NC(=O)c2ccccc2F)c1 | 40* | 0 | 10 | 0
COc1ccc(CNC(=O)C(=O)Nc2ccc(C#N)cc2)cc1 | 4 | -1 | 6 | 0
COc1ccc(/C(C)=N/Nc2ccc(C(=O)O)cc2)c(OC)c1 | 48* | -1 | 7 | 0
COc1cccc(-c2noc(-c3ccc([N+](=O)[O-])c(C)c3)n2)c1 | -24 | -2 | -4 | 0
CC(C)n1c(Nc2ccccn2)nc2c(NCCOc3ccccc3)ncnc21 | -29 | 2 | -1 | 0
SMILES | TEAD-YAP inh | GPR151 activ | MITF primary | FBW7 act
COc1cc(Nc2nc(Nc3ccc(N4CCOCC4)cc3)c3ncn(C(C)C)c3n2)cc(OC)c1OC | 33* | 1 | 17 | 0
Clc1ccc(Nc2nc3nonc3nc2Nc2ccc(Cl)cc2)cc1 | 92* | 2 | 13 | 0
CCOc1cc(/C=N/Nc2nnc3c(n2)[nH]c2ccc(C)cc23)ccc1O | 3 | 0 | -7 | 0
CC(C)n1cnc2c(NCc3nc4ccccc4[nH]3)nc(Nc3ccc(-n4ccnc4)cc3)nc21 | 46* | -1 | 13 | 0
O=C(/C=C/c1ccc(Cl)cc1)N1CCN(Cc2ccc3c(c2)OCO3)CC1 | -1 | 1 | 13 | 0
O=C(CC1CCCCC1)Nc1nnc2n1CCS2 | -4 | 1 | 19 | 3.1*
Cn1cccc1C(=O)NC(=O)COC(=O)c1cc(-c2ccco2)nc2ccccc12 | -4 | 3 | 77* | 0
C/C(CC(=O)NC12CC3CC(CC(C3)C1)C2)=N\NC(=O)C12CC3CC(CC(C3)C1)C2 | -9 | 1 | 2 | 0
C/C(=N\NCc1cn2ccccc2n1)c1ccccc1 | -19 | -1 | 33 | -1
O=C(N/N=C/c1ccc(F)cc1)C(=O)Nc1ccc(Cl)c(Cl)c1 | -1 | 2 | 4 | 1
Oc1c(C(Nc2cccnc2)c2ccsc2)ccc2cccnc12 (stereo unspecified) | 50* | 1 | 18 | 0
COc1ccccc1NC(=O)Nc1c(SC)nsc1SC | 37* | -1 | 8 | 0
NC(=O)c1c(NC(=O)c2ccccc2)sc2c1CCCCC2 | -12 | 1 | 12 | 0
CCOP(=O)(OCC)c1nc(-c2ccco2)oc1NCc1ccc(OC)cc1 | 1 | 0 | 1 | 0
Cc1ccc(/C=N/NC(=O)CCc2c(C)n[nH]c2C)cc1 | 33* | 0 | 4 | 0
c1ccc(Cn2c(C3COc4ccccc4O3)nc3ncc(-c4ccncc4)cc32)cc1 (stereo unspecified) | 47* | 0 | -6 | 0
O=C(Nc1cccc(Cl)c1N1CCN(CCc2ccccc2)CC1)c1ccc(Br)o1 | -4 | 23* | 0 | 0
Cn1nc(-c2ccc(F)cc2)nc2c(=O)n(C)c(=O)nc1-2 | 89* | -8 | 18 | 0
COc1cccc(/C=C2N=C(/C=C/c3ccccc3OC)OC\2=O)c1 | 3 | 0 | 2 | 0
Cc1nn(C)c(C)c1-c1cncc(C(=O)Nc2ccc(Oc3ccccc3)cc2)c1 | 9 | -2 | 7 | 0
c1ccc(Nc2nc(Nc3ccc(N4CCOCC4)cc3)c3[nH]cnc3n2)cc1 | 47* | 1 | 3 | 0
COc1cc2c(cc1OC)CN(S(=O)(=O)c1ccccc1)CC2 | -3 | 0 | 3 | 0
Cc1ccccc1C(=O)NC(C)c1nnc2n1CCN(Cc1ccccc1F)CC2 (stereo unspecified) | 3 | -1 | 6 | 0
Cc1cccc(Nc2nc3ccc(C(=O)c4ccccc4)cc3n3nnnc23)c1 | 4 | -2 | 33 | 0
COc1ccc(Oc2nc3c(C)cccn3c(=O)c2/C=C(\C#N)C(=O)N2CCOCC2)cc1 | 15 | 0 | 9 | 0
O=c1[nH]cc(S(=O)(=O)Nc2ccc3c(c2)OCCO3)c(=O)[nH]1 | 5 | 0 | 12 | 0
Cc1ccc(CCC(=O)Nc2ccc(Cl)cn2)o1 | 41* | -1 | 4 | 0
CCN(CC)CCn1c2ccccc2n2cc(-c3ccc(Cl)cc3)nc12 | 4 | 0 | -17 | 4.3*
Cc1ccc(NC(=O)Cn2nnc(-c3ccc(F)cc3)n2)cc1[N+](=O)[O-] | 0 | -1 | 9 | 0
COc1cccc(NC(=O)c2oc3ccc4c(c3c2C)C(=O)CC(C)(C)O4)c1 | 92* | -11 | 6 | 0
